Assay outcomes as filed in PubChem BioAssay.
The list is not random: actives were taken first. Their share in the collection is about 2.2%.
BaF3 parental: parental Ba/F3 viability inhibition as JAK2V617F counter-screen; CellTiter-Glo ATP luminescence; inhibition, % at 5.6 µM; 1.1% of 220,000 active; AID 1486;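 active means inhibition above a per-campaign cutoff, the mean inhibition of all tested compounds plus 3 SD, cut at about 27% in these data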;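 further: 0% = DMSO wells and 100% = JAK Inhibitor I control wells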
KLF5 inh: kruppel-like factor 5 inhibition | DLD-1 KLF5 promoter-luciferase reporter, luminescence | inhibition, % at 5 µM | 0.23% of 290,000 active;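 active means inhibition above a per-plate limit of that plate's mean compound inhibition plus 3 SD, cut at about 60% in these data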;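 further: 0% = DMSO wells and 100% = LY294002 at 200 µM; higher means less KLF5 promoter-driven luciferase light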
aSyn 5UTR inh: 5' untranslated region of α-synuclein, MLPCN primary screen; alpha-synuclein 5'UTR reporter, inhibitor activity; inhibition, % (tested at 7.5 µM); 0.82% of 300,000 active; in the data active means inhibition above about 60%;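 further: H4 neuroglioblastoma cells stably carrying SNCA 5'UTR luciferase fusion; 0% = DMSO wells and 100% = positive control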
Ba/F3 V617F tox: loss of viability in JAK2V617F-driven Ba/F3 cells; 1.1% of 220,000 active; inhibition, % at 5.6 µM; Ba/F3 EpoR-JAK2V617F viability, ATP luminescence; AID 1446;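 active means inhibition above the campaign mean plus 3 SD over all tested compounds, cut at about 24% in these data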;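 further: cytokine-independent growth of Ba/F3 cells driven by EpoR plus mutant JAK2; 0% = DMSO-treated cells and 100% = JAK inhibitor I control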
APP 5UTR inh: APP translation inhibition; inhibition, % at 2 µM; 0.82% of 190,000 active; SH-SY5Y APP 5'UTR-luciferase reporter, luminescence; AID 1285;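 active means inhibition above a set limit, derived from the sample mean plus 3 SD, cut at about 45% in these data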
IEC-6 cytotox: kills IEC-6 intestinal cells in KLF5 counter-screen; IEC-6 cytotoxicity, luminescence viability; inhibition, % at 5 µM; 0.78% of 290,000 active; AID 1825; in the data active means inhibition above about 22%;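 further: 0% = plate median of test compound wells and 100% = cytotoxic reference compound wells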
An asterisk follows results filed as active; . = no result shown.

SMILES	BaF3 parental	KLF5 inh	aSyn 5UTR inh	Ba/F3 V617F tox	APP 5UTR inh	IEC-6 cytotox
CC(C)(C)c1ccc(OCCNCc2ccccc2)cc1	.	-30	-9	.	.	8
CCc1ccc(N/C(N)=N/c2nc(CSc3ccccn3)cc(=O)[nH]2)cc1	7	9	12	1	-4	2
CC(=O)c1cccc(NC(=O)Cn2cnc(S(=O)(=O)N3CCC(C)CC3)c2)c1	.	1	-6	.	.	1
O=[N+]([O-])c1ccc(Nc2cccc(F)c2)nc1	4	-23	-2	0	13	4
CCc1cc2c(=O)n(Cc3ccco3)c(SCc3c(C)noc3C)nc2s1	3	0	34	5	50*	9
Cc1ccc(S(=O)(=O)NCc2ccncc2)c(C)c1C	84*	26	-8	55*	10	19
CCCCCCCCCCOC(=O)Cn1c(COc2ccc(Cl)cc2)[n+](C)c2ccccc21	.	-21	83*	.	.	3
CC1C/C(=C/c2ccncc2)C(=O)/C(=C/c2ccncc2)C1 (stereo unspecified)	-2	58	-107	15	95*	22
COc1ccc(-c2n(Cc3ccccc3)c3ccccc3[n+]2Cc2ccccc2)cc1	74*	9	55	96*	-13	11
O=C(CCCn1c(=S)[nH]c2cc3c(cc2c1=O)OCO3)N1CCN(c2ncccn2)CC1	57*	5	31	64*	-7	-3
Cc1ccc2c(C)nc(NC3=NCN(C(C)C)CN3)nc2c1	31*	-31	.	10	-3	0
Cc1ccc(C)c(NC(=S)N2CCC(NC(=O)c3ccc(F)cc3)CC2)c1	.	-46	-6	.	.	7
CCn1c(=O)n(CC)c2cc(N3CCCC3)c(NC(=O)c3cccc(Cl)c3)cc21	.	-2	28	.	.	2
CC(C)(C)c1nnc(N/N=C/c2ccccc2)n(N)c1=O	6	0	-34	-2	-8	-14
O=c1ccn(Cc2ccc(F)cc2)c2ccnc(C(F)(F)F)c12	7	-17	20	2	1	2
CCCC(=O)NC(c1ccccc1)c1c(O)ccc2ccccc12 (stereo unspecified)	.	-16	8	.	.	2
O=C(c1ccc(Cl)cc1)N1N=CCC1(O)c1ccc(Cl)cc1 (stereo unspecified)	.	4	-10	.	.	-6
CC1CCC(C(C)C)C(OCC(O)C[N+]2(C)CCCCC2)C1 (stereo unspecified)	50*	-33	11	28*	4	2
COc1ccc(CN2CCN(Cc3ccon3)CC2CCO)c(C)c1C (stereo unspecified)	1	-16	0	-1	.	2
CCn1c2ccccc2c2cc(/C=N/NC(=O)c3ccccc3C)ccc21	10	-17	0	2	79*	4
CCCCCC(=O)c1c(C)[nH]c(C(=O)OCC)c1C	1	-32	11	-3	-20	1
O=C(Nc1ccc(Oc2ccc(NC(=O)Nc3ccc([N+](=O)[O-])cc3)cc2)cc1)Nc1ccc([N+](=O)[O-])cc1	1	-13	91*	-2	.	3
CC(=O)C1=NN(c2ccccc2)C(c2cccs2)N1c1ccccc1 (stereo unspecified)	43*	-41	.	22	10	-3
COc1cccc(/C=C2\SC(=S)N(CCC(=O)NC3C=CS(=O)(=O)C3)C2=O)c1 (stereo unspecified)	.	-32	-29	.	.	-2
Cc1ccc(/C=C/c2nc3ccccc3c(=O)[nH]2)cc1	2	-80	68*	5	.	14
SMILES	BaF3 parental	KLF5 inh	aSyn 5UTR inh	Ba/F3 V617F tox	APP 5UTR inh	IEC-6 cytotox
Oc1ccccc1C1Nc2cccc3cccc(c23)N1	0	-19	2	-4	-10	4
Cc1cc(SCC(=O)N/N=C/c2ccc(O)cc2O)c(C)cc1Br	3	38	78*	1	49*	5
COc1cc(/C=N/NC(N)=S)ccc1OC(=O)c1ccc(C)cc1	2	-30	-34	-1	-6	-2
CS(=O)(=O)c1ncc(Cl)c(C(=O)Nc2ccc(N3CCOCC3)cc2)n1	3	-22	-24	8	44	-2
Cc1cc(N2CCN(c3ccc([N+](=O)[O-])c4cccnc34)CC2)c2ccccc2n1	1	-23	84*	1	18	-17
O=C1CC(c2cc(Br)ccc2F)c2cc3c(cc2N1)CCC3 (stereo unspecified)	4	0	65*	-4	41	-6
Cc1c(CCC(=O)N2CCC[C@H]2C(=O)O)c(=O)oc2cc3oc4c(c3cc12)CCCC4	.	-6	77*	.	.	-4
CCCCNC1=CC(=O)C(=O)c2ccccc21	7	-12	40	-2	11	14
COc1ccc(-n2nnnc2SCC(=O)c2cccc(OC)c2)cc1	6	3	5	5	6	2
O=C(Nc1ccc(-c2nc3ccccc3s2)cc1)C1=COCCO1	6	-99	94*	0	-102	-8
COc1cccc(C(=O)C2=NN(C(C)=O)CC2c2ccco2)c1 (stereo unspecified)	38*	-48	18	-5	-3	4
Cc1ccc(-c2cc3c(N=O)c4ccccc4c-3n[nH]2)cc1	6	-17	92*	7	-6	11
CN1CCN(/N=C/c2ccc(N(c3ccccc3)c3ccccc3)cc2)CC1	2	-19	71*	-4	0	-1
CC1(C)Oc2cc3oc(-c4cc(O)cc(O)c4)cc3cc2CC1O (stereo unspecified)	.	.	97*	.	.	.
Cc1ccccc1C(=O)Nc1nnc(CC(=O)N/N=C/c2ccncc2)s1	-4	-34	10	-1	.	-2
O=C(Cc1cccc2ccccc12)Nc1ccc(O)cc1C(=O)O	.	3	11	.	.	-1
CCCn1c(SCC(=O)NC2CCCC(C)C2C)n[nH]c1=O (stereo unspecified)	8	-19	7	2	-9	-4
CN1CCN(C(c2ccc(Cl)cc2)c2cc(Cl)c3cccnc3c2O)CC1 (stereo unspecified)	.	51	77*	.	.	6
CCOC(=O)C1=C(CNCc2ccc(C)cc2)NC(=O)NC1c1ccc(OC)cc1 (stereo unspecified)	28*	11	-3	52*	1	16
O=C(CCC1CCCCC1)NCCS(=O)(=O)N1CCN(c2ccccc2)CC1	.	.	20	.	.	.
NC1=NC2=C(CCCC2)C2(CCCCC2)S1	5	9	77*	5	8	13
C#CCOCCOCCOCCNc1nc(N2CCN(C(=O)CCCCCCCCCCNC(=O)[C@H](CO)n3cc(CCCSC)nn3)CC2)nc(N2CCN(C(=O)CCCCCCCCCCNC(=O)[C@H](CCCCN)n3cc(C[C@@H](C)CC)nn3)CC2)n1	.	.	110*	.	.	.
COc1ccc2c(c1)sc(=N)n2C	69*	-23	-6	58*	6	-1
Cc1nnc(NC(=O)c2ccc3ccccc3n2)s1	13	-97	-152	5	-40	6
O=c1[nH]c(CN2CCN(c3ccc(O)cc3)CC2)nc2scc(-c3ccc(Cl)cc3)c12	9	-8	25	4	62*	20
CCc1noc(C)c1C(=O)Nc1cc(S(=O)(=O)N2CCOCC2)ccc1OC(C)C	.	.	22	.	.	.
O=C(CN1CCN(c2ncccn2)CC1)N1CCCc2c1c(=O)oc1ccc(O)cc21	-2	-32	.	-4	72*	-3
CN(CC(=O)Nc1ccccc1Cl)C(=O)c1ccc(-c2cccc(C(F)(F)F)c2)o1	.	.	7	.	.	.
CCc1ccc(S(=O)(=O)/N=C2\C=CC(=O)c3ccccc32)cc1	4	-3	-22	-2	35	7
